# Rows were chosen to be rich in hits. Some 6.8% of all compounds tested hit in one or more screens of this group.
# T cruzi growth-1 = T. cruzi proliferation inhibition; T. cruzi beta-gal in NIH3T3, GalScreen luminescence, 90 h; inhibition, % at 8.34 µM; 77,000 tested, 5.9% active; AID 624255;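 active = mean inhibition above about 93%, with at least 55% of replicates each passing it, limit read from the data, passing the limit was not always enough; inconclusive = only one of those two conditions holds; inactive = neither condition holds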
# C diff growth = blocks growth of Clostridium difficile; Clostridium difficile clinical isolate growth, OD600, 24 h; active compounds read low; growth activity, negative = inhibition, % at 16 µg/mL (by protocol); 86,000 tested, 0.25% active; AID 1259249;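 active = mean growth activity at or below -80% and every replicate also at or below -80%; inconclusive = mean at or below -80% but some replicate above -80%; inactive = mean growth activity above -80%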
# Pf Dd2 inh = blocks growth of Plasmodium falciparum Dd2 parasites. P. falciparum Dd2 growth, SYBR Green, 72 h; active compounds read low. activity change, % at 10 µM. 94,000 tested, 2.3% active; in the data active = activity change below about -80%; inconclusive = no clear call, values can overlap the other calls
# T cruzi growth-2 = Trypanosoma cruzi proliferation inhibition; shares compounds with T cruzi growth-1; T. cruzi beta-gal in NIH3T3, GalScreen luminescence, 90 h; inhibition, % at 8.35 µM; 5,600 tested, 72% active; AID 651739;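 active = mean replicate inhibition above about 95% and at least 55% of replicates individually reaching it, limit read from the data; inconclusive = only one of the two criteria is met; inactive = neither criterion is met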
# T cruzi growth-3 = inhibitors of T. cruzi proliferation. inhibition, % at 2.09 µM. T. cruzi beta-gal in NIH3T3, GalScreen luminescence, 90 h. shares compounds with T cruzi growth-1. 5,600 tested, 21% active;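 active = mean inhibition above about 95%, with at least 55% of replicates also reaching it, limit read from the data; inconclusive = meets just one of the two conditions; inactive = meets neither condition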
# NIH3T3 tox = cytotoxicity in mouse NIH/3T3 fibroblasts; shares compounds with T cruzi growth-1; NIH/3T3 viability, CellTiter-Glo ATP luminescence, 90 h; cytotoxicity (signal decrease), % at 8.35 µM; 5,600 tested, 14% active; AID 651742;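 active = mean signal decrease across replicates above about 35% based on untreated-well scatter, with enough replicates individually passing, limit read from the data; inconclusive = no rule stated though some were filed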
# 3T3 cytotox 2 = cytotoxicity in mouse NIH/3T3 fibroblasts; shares compounds with T cruzi growth-1; NIH/3T3 viability, CellTiter-Glo ATP luminescence, 90 h; inhibition, % at 24.9 µM; 5,600 tested, 56% active;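 active = mean loss of cell viability signal at or above a set limit, and enough replicates individually reaching it; inconclusive = meets only the mean limit or only the replicate share; inactive = meets neither condition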
# Hits are given with their value; i = inactive; ? = inconclusive; nt = not tested or not shown.
SMILES,T cruzi growth-1,C diff growth,Pf Dd2 inh,T cruzi growth-2,T cruzi growth-3,NIH3T3 tox,3T3 cytotox 2
CCCC#Cc1ccc2c(c1)O[C@@H](CN(C)Cc1ccccc1)[C@H](C)CN([C@H](C)CO)S2(=O)=O,nt,nt,i,nt,nt,nt,nt
CO[C@@H]1CN(C)C(=O)c2cc(NS(=O)(=O)c3cccc(F)c3)ccc2OC[C@@H](C)N(Cc2cc(F)ccc2F)C[C@@H]1C,100,i,i,115,i,i,93
COc1ccc(CN2C[C@@H](C)[C@H](OC)CN(C)C(=O)c3ccc(NC(=O)c4nc5ccccc5s4)cc3OC[C@@H]2C)cc1,101.8,i,i,114.7,i,i,i
N#C[C@H]1[C@@H](c2ccc(-c3cccc(F)c3)cc2)[C@H](CO)N1C(=O)NC1CCCC1,i,i,i,nt,nt,nt,nt
C[C@H]1CN([C@@H](C)CO)S(=O)(=O)c2ccc(C#Cc3ccccc3F)cc2O[C@@H]1CN(C)C(=O)Cc1ccncc1,nt,i,i,nt,nt,nt,nt
C[C@H](CO)N1C[C@H](C)[C@H](CN(C)Cc2ccc(O)cc2)OCc2ccccc2-c2c(n(C)c3ccccc23)C1=O,nt,i,i,nt,nt,nt,nt
CO[C@H]1CN(C)C(=O)c2ccc(NC(=O)CC(F)(F)F)cc2OC[C@H](C)N(C(=O)C2CCOCC2)C[C@@H]1C,nt,i,i,nt,nt,nt,nt
C[C@H](CO)N1C[C@H](C)[C@H](CN(C)C(=O)C2CCCCC2)OCCCC[C@H](C)Oc2ccc(NC(=O)C3CCCCC3)cc2C1=O,i,i,i,nt,nt,nt,nt
C[C@H]1CN([C@@H](C)CO)C(=O)c2cc(NC(=O)C3CC3)ccc2O[C@H]1CN(C)S(=O)(=O)c1ccc(F)cc1,i,i,i,nt,nt,nt,nt
COc1ccc(-c2ccc3c(c2)O[C@H](CN(C)C(=O)c2ccccc2F)[C@@H](C)CN([C@@H](C)CO)S3(=O)=O)cc1,106.3,i,i,104.5,i,i,54.0
C[C@@H]1CCCCO[C@H](CN(C)Cc2ccc(C(=O)O)cc2)[C@@H](C)CN([C@H](C)CO)C(=O)c2cc(NC(=O)Nc3cccc4ccccc34)ccc2O1,i,i,i,nt,nt,nt,nt
O=C(C1CCC1)N1CCCCN2[C@H](CO)[C@@H](c3ccc(C#CC4(O)CCCC4)cc3)[C@H]2C1,i,i,i,nt,nt,nt,nt
CN1[C@H](C(=O)Nc2ccccc2)[C@@H](CO)[C@@H]2Cn3c(ccc(-c4ccccc4)c3=O)[C@@H]21,100,i,i,i,i,i,?
COc1ccc(S(=O)(=O)N2CC[C@@H]3[C@H]2c2cc(C#Cc4cccnc4)ccc2N[C@@H]3CO)cc1,i,i,i,nt,nt,nt,nt
COc1ccc(-c2ccc([C@@H]3[C@@H](C#N)N(C(=O)CN(C)C)[C@@H]3CO)cc2)cc1,108,i,i,i,i,i,i
C[C@H](CO)N1C[C@H](C)[C@H](CN(C)Cc2ccc(Oc3ccccc3)cc2)Oc2c(NC(=O)Nc3ccc(C(F)(F)F)cc3)cccc2C1=O,122,i,i,103,108,i,106
O=S(=O)(c1ccc(F)cc1)N1CCCCN2[C@H](C1)[C@H](c1ccc(C#CC3CCCC3)cc1)[C@@H]2CO,116,i,i,97,i,i,54
C[C@@H](NC(=O)C[C@H]1CC[C@H](NS(=O)(=O)c2cccc(F)c2)[C@@H](CO)O1)c1ccccc1,i,i,i,nt,nt,nt,nt
C[C@H](CO)N1C[C@H](C)[C@@H](CN(C)Cc2ccc(Oc3ccccc3)cc2)Oc2ccc(NC(=O)CCN3CCOCC3)cc2CC1=O,i,i,i,nt,nt,nt,nt
COCC(=O)Nc1ccc2c(c1)C(=O)N(C)C[C@@H](OC)[C@H](C)CN(C(=O)CN1CCOCC1)[C@H](C)CO2,i,nt,nt,nt,nt,nt,nt
C[C@H](CO)N1C[C@H](C)[C@@H](CN(C)C(=O)Nc2ccc(F)cc2)OCCCC[C@H](C)Oc2ccc(NC(=O)Nc3ccc(C(F)(F)F)cc3)cc2C1=O,i,i,i,nt,nt,nt,nt
CCCN1[C@@H]2c3ccc(-c4ccccc4)c(=O)n3C[C@@H]2[C@@H](CO)[C@@H]1C(=O)N[C@@H](C)c1ccccc1,i,i,i,nt,nt,nt,nt
C[C@H]1CCCCO[C@H](CN(C)Cc2ccncc2)[C@@H](C)CN([C@@H](C)CO)C(=O)c2cc(NC(=O)CCCN(C)C)ccc2O1,99.3,nt,i,i,i,i,i

# Source: PubChem BioAssay (Broad Institute)
